From the antibiotic and cytotoxicity screens of Wong et al. (2023) come the findings set out here.

Screen size: about 39,000 compounds; about 3,300 (8.5%) were called active. Many of the other results were omitted from the sample, so actives are more common in it than they were.

The assay relates to HepG2. In words: cytotoxicity call (relative viability < 0.9). The settings on record: 10 µM.
With `C[C@H]1CN([C@@H](C)CO)C(=O)CCCn2nncc2CO[C@H]1CN(C)S(=O)(=O)c1ccc(-n2cccn2)cc1`, the cytotoxicity call was “inactive”.

Turning to `C[C@@H]1CN([C@@H](C)CO)C(=O)Cc2cc(NS(C)(=O)=O)ccc2O[C@@H]1CN(C)S(=O)(=O)c1cccs1`, the cytotoxicity call was “inactive”.

Consider `C[C@H](CO)N1C[C@H](C)[C@@H](CN(C)Cc2ccc(Cl)c(Cl)c2)OCCCC[C@H](C)Oc2ccc(N(C)C)cc2C1=O`, for which the cytotoxicity call was “inactive”.

Take `CCCN(C)C[C@@H]1OCCCC[C@@H](C)Oc2ccc(NC(=O)CCC(F)(F)F)cc2C(=O)N([C@@H](C)CO)C[C@@H]1C`: the cytotoxicity call is “inactive”.

Turning to `COc1ccccc1CNC(=O)C[C@@H]1C[C@H]2c3cc(NC(=O)C4CCOCC4)ccc3O[C@H]2[C@H](CO)O1`, the cytotoxicity call was “inactive”.

`CC(C)CC#Cc1cnc2c(c1)C(=O)N([C@@H](C)CO)C[C@@H](C)[C@H](CN(C)S(=O)(=O)c1cccs1)O2`: the cytotoxicity call is “inactive”.

Turning to `CN(C)CCC(c1ccc(Br)cc1)c1ccccn1.O=C(O)C=CC(=O)O` (stereo not given), the cytotoxicity call is “active”.

Consider `C[C@@H]1CCCCO[C@H](CN(C)C)[C@H](C)CN([C@H](C)CO)C(=O)c2cc(NC(=O)Nc3ccc(C(F)(F)F)cc3)ccc2O1`, for which the cytotoxicity call was “active”.

As for `C[C@@H]1CN([C@H](C)CO)C(=O)CCCn2nncc2CO[C@H]1CN(C)S(=O)(=O)c1ccccc1C#N`, the cytotoxicity call was “inactive”.

With `C[C@@H]1CN([C@@H](C)CO)C(=O)c2c(c3ccccc3n2C)-c2ccccc2CO[C@H]1CN(C)C(=O)NC1CCCCC1`, the cytotoxicity call was “inactive”.

`C[C@H]1CN([C@@H](C)CO)C(=O)c2cc(NC(=O)Nc3ccc(C(F)(F)F)cc3)ccc2O[C@@H]1CN(C)C(=O)Nc1ccc(F)cc1`: the cytotoxicity call was “inactive”.

Regarding `COCC#Cc1ccc2c(c1)O[C@H](CN(C)S(=O)(=O)c1ccc(OC)cc1)[C@@H](C)CN([C@H](C)CO)S2(=O)=O`, the cytotoxicity call was “inactive”.

Take `C[C@@H]1CCCCO[C@H](CN(C)C(=O)Cc2ccccc2)[C@H](C)CN([C@H](C)CO)C(=O)c2cc(NC(=O)CCC(F)(F)F)ccc2O1`: the cytotoxicity call was “inactive”.

On to `CC(=O)N[C@@H]1[C@@H](Oc2ccc(C(C)=O)cc2)O[C@H](CO)[C@H](O)[C@@H]1O`, for which the cytotoxicity call is “inactive”.

Take `C[C@@H]1CN([C@H](C)CO)S(=O)(=O)c2ccc(-c3cncnc3)cc2O[C@@H]1CN(C)C(=O)CN(C)C`: the cytotoxicity call is “inactive”.

As for `C[C@@H]1CN([C@H](C)CO)C(=O)c2cc(NC(=O)Nc3cccc4ccccc34)ccc2O[C@H]1CN(C)Cc1ccc(C(=O)Nc2ccccc2N)cc1`, the cytotoxicity call is “inactive”.

With `CO[C@H](CN(C)C(=O)C1CCOCC1)[C@@H](C)CN(C(=O)Nc1ccc(C(F)(F)F)cc1)[C@H](C)CO`, the cytotoxicity call is “inactive”.

Turning to `COc1ccc(NC(=O)Nc2cccc3c2O[C@H](CN(C)Cc2ccc(-c4ccccc4)cc2)[C@H](C)CN([C@@H](C)CO)C3=O)cc1`, the cytotoxicity call is “active”.

As for `Cc1nc(N)sc1-c1ccnc(Nc2ccc(N3CCOCC3)cc2)n1`, the cytotoxicity call is “active”.

Consider `C[C@@H]1CN([C@@H](C)CO)C(=O)Cc2cc(NS(=O)(=O)c3ccc(F)cc3)ccc2O[C@H]1CN(C)Cc1ccc(Cl)c(Cl)c1`, for which the cytotoxicity call was “inactive”.

Take `Cc1noc(C)c1NC(=O)Nc1ccc2c(c1)CC(=O)N([C@@H](C)CO)C[C@@H](C)[C@H](CN(C)C(=O)Nc1cccc3ccccc13)O2`: the cytotoxicity call is “active”.

On to `COc1ccc(S(=O)(=O)Nc2ccc3c(c2)C(=O)N([C@@H](C)CO)C[C@@H](C)[C@H](CN(C)Cc2ccc(Oc4ccccc4)cc2)O3)cc1`, for which the cytotoxicity call is “active”.

For the compound `O=C(C[C@H]1C=C[C@@H](NC(=O)CN2CCOCC2)[C@H](CO)O1)NCc1cccc(F)c1`, the cytotoxicity call is “inactive”.

Turning to `C[C@H](CO)N1C[C@H](C)[C@H](CN(C)CC2CCCCC2)Oc2ccc(NC(=O)Nc3cccc4ccccc34)cc2C1=O`, the cytotoxicity call is “inactive”.

Consider `CN(C)CC(=O)N1CC(=O)N2[C@H](CO)[C@@H](c3ccc(C#Cc4cccnc4)cc3)[C@H]2C1`, for which the cytotoxicity call is “inactive”.

As for `COCC#Cc1cnc2c(c1)C(=O)N([C@@H](C)CO)C[C@H](C)[C@@H](CN(C)C(=O)Nc1ccccc1OC)O2`, the cytotoxicity call is “inactive”.

On to `C[C@@H]1CN([C@H](C)CO)C(=O)Cc2cc(NC(=O)Nc3ccc4c(c3)OCO4)ccc2O[C@@H]1CN(C)Cc1ccc(C(F)(F)F)cc1`, for which the cytotoxicity call was “active”.

Regarding `CC(C)NC(=O)N(C)C[C@H]1Oc2ccc(NC(=O)CCC(F)(F)F)cc2CC(=O)N([C@H](C)CO)C[C@@H]1C`, the cytotoxicity call was “inactive”.

For `O=C(C[C@@H]1C[C@H]2c3cc(NC(=O)Cc4ccncc4)ccc3O[C@H]2[C@H](CO)O1)NCc1ccc2c(c1)OCO2`, the cytotoxicity call is “inactive”.

For `Nc1nnc(-c2ccc([N+](=O)[O-])o2)o1`, the cytotoxicity call was “inactive”.

Take `Cc1noc(C)c1S(=O)(=O)Nc1ccc2c(c1)CC(=O)N([C@@H](C)CO)C[C@@H](C)[C@H](CN(C)Cc1ccc(Oc3ccccc3)cc1)O2`: the cytotoxicity call is “inactive”.

Consider `C[C@@H]1CN([C@H](C)CO)C(=O)Cc2cc(NC(=O)NC3CCCCC3)ccc2O[C@H]1CN(C)S(C)(=O)=O`, for which the cytotoxicity call is “inactive”.

For the compound `C[C@H]1CN([C@@H](C)CO)C(=O)c2cccc(NC(=O)Nc3ccc(C(F)(F)F)cc3)c2O[C@@H]1CN(C)C(=O)Nc1ccc(F)cc1`, the cytotoxicity call is “inactive”.

On to `C[C@@H]1CN([C@@H](C)CO)C(=O)CCCn2nncc2CO[C@@H]1CN(C)C(=O)Nc1ccccc1C(F)(F)F`, for which the cytotoxicity call is “inactive”.

As for `Cc1ccc(S(=O)(=O)N(C)C[C@H]2OCCCC[C@H](C)Oc3ccc(NC(=O)Nc4c(C)noc4C)cc3C(=O)N([C@@H](C)CO)C[C@@H]2C)cc1`, the cytotoxicity call was “inactive”.

Consider `Cc1cc(C(=O)Nc2cccc3c2O[C@H](CN(C)S(=O)(=O)c2c(C)noc2C)[C@H](C)CN([C@@H](C)CO)C3=O)n(C)n1`, for which the cytotoxicity call was “inactive”.

In the case of `C[C@H](CO)N1C[C@H](C)[C@@H](CN(C)Cc2ccc(C(=O)Nc3ccccc3N)cc2)Oc2ccc(NS(=O)(=O)c3ccc(Cl)cc3)cc2C1=O`, the cytotoxicity call is “inactive”.

As for `C[C@@H]1CN([C@@H](C)CO)C(=O)c2cc(NC(=O)CCC(F)(F)F)ccc2O[C@@H]1CN(C)Cc1ccc(Oc2ccccc2)cc1`, the cytotoxicity call is “active”.

For `C[C@H](CO)N1C[C@H](C)[C@H](CN(C)CC2CCCCC2)OCCCC[C@H](C)Oc2ccc(NC(=O)Nc3ccc(F)cc3)cc2C1=O`, the cytotoxicity call was “active”.

For the compound `C[C@H](CO)N1C[C@H](C)[C@H](CN(C)Cc2ccc(C(=O)Nc3ccccc3N)cc2)Oc2c(NC(=O)Nc3ccc(F)cc3)cccc2C1=O`, the cytotoxicity call is “inactive”.

Turning to `O=C(CCCCCNC(=O)OCc1ccc(CO[C@H]2C[C@@H](c3ccc(C(F)(F)F)cc3)C=C(C(=O)N3CCN(Cc4ccccc4)CC3)O2)cc1)NO`, the cytotoxicity call was “inactive”.

Turning to `C[C@H](CO)N1C[C@H](C)[C@H](CN(C)Cc2cccc(C(F)(F)F)c2)Oc2ncc(-c3cccc(F)c3)cc2C1=O`, the cytotoxicity call is “active”.

`C[C@@H]1CN([C@@H](C)CO)C(=O)c2cccc(NC(=O)Nc3ccc4c(c3)OCO4)c2O[C@H]1CN(C)S(=O)(=O)c1cn(C)cn1`: the cytotoxicity call was “inactive”.

Consider `C[C@@H]1CN([C@H](C)CO)C(=O)Cc2cc(NC(=O)Nc3ccc(C(F)(F)F)cc3)ccc2O[C@H]1CN(C)Cc1ccc(Cl)c(Cl)c1`, for which the cytotoxicity call is “inactive”.

Take `Cc1ccc(S(=O)(=O)Nc2ccc3c(c2)C(=O)N([C@@H](C)CO)C[C@@H](C)[C@@H](CN(C)C(=O)Nc2cccc4ccccc24)OCCCC[C@H](C)O3)cc1`: the cytotoxicity call is “inactive”.

Turning to `CCOC(=O)C(=O)c1csc(NC=O)n1`, the cytotoxicity call was “inactive”.

Turning to `C[C@@H]1CN([C@@H](C)CO)C(=O)c2cc(NC(=O)Cc3ccccc3)ccc2O[C@@H]1CN(C)Cc1ccc(-c2ccccc2)cc1`, the cytotoxicity call is “active”.

Regarding `Cc1ccc(S(=O)(=O)Nc2ccc3c(c2)C(=O)N([C@H](C)CO)C[C@H](C)[C@@H](CN(C)Cc2ccc(Cl)c(Cl)c2)OCCCC[C@@H](C)O3)cc1`, the cytotoxicity call was “inactive”.

In the case of `C[C@@H]1CN([C@H](C)CO)C(=O)Cc2cc(NC(=O)Nc3cccc4ccccc34)ccc2O[C@H]1CN(C)C(=O)Nc1ccc(F)cc1`, the cytotoxicity call is “inactive”.

Consider `C[C@@H]1CN([C@H](C)CO)C(=O)Cc2cc(NC(=O)Cn3cnnn3)ccc2O[C@H]1CN(C)CC1CC1`, for which the cytotoxicity call is “inactive”.

`C=CCC[C@@H](Cc1ccc(F)cc1)C(=O)OC[C@@H](Cc1c[nH]c2ccccc12)NC(=O)[C@H](CC=C)CC(=O)N(CCO)Cc1ccccc1`: the cytotoxicity call was “active”.

`C[C@H]1CN([C@@H](C)CO)C(=O)Cc2cc(NC(=O)Nc3cccc4ccccc34)ccc2O[C@@H]1CN(C)Cc1ccc(Cl)c(Cl)c1`: the cytotoxicity call is “inactive”.

With `Cc1ccnc(-n2c(C)ccc2C)c1`, the cytotoxicity call was “inactive”.

Regarding `COc1ccccc1C#Cc1ccc2c(c1)O[C@H](CN(C)Cc1cccnc1)[C@H](C)CN([C@H](C)CO)S2(=O)=O`, the cytotoxicity call was “inactive”.

Consider `Cc1cccc(CN2CCN(C(c3ccccc3)c3ccc(Cl)cc3)CC2)c1.Cl.Cl` (stereo not given), for which the cytotoxicity call is “inactive”.

For `Cc1noc(C)c1NC(=O)Nc1ccc2c(c1)C(=O)N([C@H](C)CO)C[C@H](C)[C@@H](CN(C)Cc1ccc(Cl)c(Cl)c1)OCCCC[C@@H](C)O2`, the cytotoxicity call is “inactive”.

As for `C[C@H](CO)N1C[C@H](C)[C@H](CN(C)C(=O)Nc2cccc3ccccc23)Oc2ccc(NC(=O)C3CCCCC3)cc2CC1=O`, the cytotoxicity call is “active”.

For `C[C@H]1CN([C@@H](C)CO)S(=O)(=O)c2ccc(C#CC3(O)CCCC3)cc2O[C@@H]1CN(C)C(=O)Cc1ccccc1`, the cytotoxicity call was “inactive”.

For `C[C@H](CO)N1C[C@H](C)[C@H](CN(C)Cc2ccc(-c3ccccc3)cc2)Oc2ccc(NC(=O)Cc3cn(C)c4ccccc34)cc2CC1=O`, the cytotoxicity call was “inactive”.

As for `C[C@@H]1CN([C@@H](C)CO)C(=O)c2cc(NC(=O)Nc3cccc4ccccc34)ccc2O[C@H]1CN(C)C(=O)NC1CCCCC1`, the cytotoxicity call was “inactive”.

Turning to `C[C@@H]1O[C@@H](O[C@H]2[C@H](O)[C@@H](O)[C@H](OC[C@H]3O[C@@H](OC(=O)[C@]45CCC(C)(C)C[C@@H]4C4=CC[C@H]6[C@@]7(C)CC[C@H](O[C@H]8OC[C@H](O)[C@H](O)[C@H]8O[C@H]8O[C@@H](C)[C@H](O)[C@@H](O)[C@H]8O)[C@@](C)(CO)[C@@H]7CC[C@@]6(C)[C@]4(C)CC5)[C@H](O)[C@@H](O)[C@@H]3O)O[C@@H]2CO)[C@H](O)[C@H](O)[C@H]1O`, the cytotoxicity call is “inactive”.

For `COc1ccc(S(=O)(=O)N(C)C[C@@H]2Oc3ccc(NC(=O)Nc4cccc5ccccc45)cc3C(=O)N([C@H](C)CO)C[C@@H]2C)cc1`, the cytotoxicity call is “inactive”.

Consider `CN1C(=O)c2cc(NC(=O)C3CCOCC3)ccc2OC[C@H]2O[C@H](CC(=O)NCc3ccccc3F)CC[C@@H]21`, for which the cytotoxicity call was “inactive”.

Turning to `COc1ccc2c3c([nH]c2c1)[C@@H](CO)N(CC1CCCCC1)C[C@]13CCN(CC1)C(=O)NC1CCCC1`, the cytotoxicity call is “inactive”.

On to `C[C@@H]1CN([C@H](C)CO)C(=O)c2cc(NC(=O)CCC(F)(F)F)ccc2O[C@@H](C)CCCCO[C@@H]1CN(C)C(=O)CCC(F)(F)F`, for which the cytotoxicity call was “inactive”.
